The values that follow come from PubChem BioAssay AID540259 (Broad Institute, 2011).

The structures appear in SMILES notation. Measured potencies and affinities stand elsewhere. Active and inactive are the calls of the source.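 How the source made its calls: active means cell killing, meaning signal decrease, with fitted half-maximal dose at or below ten times the top valid tested dose; inconclusive means poor fit, or flat curve with 30 to 70% signal loss; inactive means the rest.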

The assay can be described thus: ATP-based viability loss in HeLa cells – cell-based, CellTiter-Glo luminescence, cherry-pick samples, cytotoxicity control for MITF activator project, dose response (AID 540259). To be noted: 24 h; series mostly up to 35 µM. (In ATP-based viability assays light output follows the ATP content of the culture.)
For `NNC(=O)c1ccc2nc(-c3ccc(Br)cc3)cn2c1`, the call was inactive. Regarding `COc1ccc(/C=C2\SC(=O)N(CCNC(=O)C3CC4C=CC3C4)C2=O)cc1` (configuration not stated), the call was inactive. To `Cc1cc(Cl)ccc1OCc1cn2cccnc2n1` belongs “inactive”; to `O=C(Nc1ccc2oc(-c3ccccc3)nc2c1)c1cccnc1`, “inactive”. Regarding `Cc1ccc(-c2csc(NC(=O)c3ccc(Br)cc3)c2C(=O)O)cc1`, the call was inactive. To `COC(=O)c1ccc(Nc2ncnc3sccc23)cc1` belongs “inactive”; to `Clc1ccc(C#Cc2cccnc2)cc1`, “inactive”; to `COc1ccc(C(=O)c2ccc(CC#N)s2)cc1`, “inactive”. Consider `O=C(Oc1ccc2ccccc2c1Cl)N1CCCCCC1`, for which the compound was called inactive.

For the compound `N#C/C(=N\Nc1ccccc1F)C(=N)N1CCCCC1`, the compound was called inactive.

Turning to `Cc1cc(NC(=O)Nc2ccc3c(ccn3C)c2)sn1`, the call was inactive.

As to `CCC(C)NC(=O)c1cn(-c2cccc(C)n2)cn1` (configuration not stated), the outcome was inactive. To `c1ccc(-c2ccc3[nH]ccc3c2)cc1` belongs “inactive”; to `C/C(=N/NC(=O)c1ccncc1)c1ccc(NC(=O)c2ccc(Cl)cc2Cl)cc1`, “inactive”. In the case of `CCn1c(C(=O)NC2CCC(C)CC2)cc2sccc21` (configuration not stated), the compound was called inactive.

Regarding `COc1ccc(NC(=O)C2Cc3ccccc3O/C2=N\O)cc1` (configuration not stated), the result was inactive. To `O=C(NCc1ccc2c(c1)OCO2)Nc1cccc(Cl)c1` belongs “inactive”.

Regarding `c1ccc(CSCc2nc3ccccc3[nH]2)cc1`, the outcome was inactive. `O=C1OC(c2ccccc2)=C/C1=C/N1CCCCC1`: the call was inactive.

With `CC(C)(C)N1C(=O)c2ccc(C(=O)Nc3nccs3)cc2C1=O`, the call was inactive.

As to `Nc1ncccc1OCc1ccc(Br)cc1`, the outcome was inactive.

Take `Cc1ccc(-c2nn(-c3ccccc3)cc2/C=N/O)cc1`: the outcome was inactive.
